Data on six compounds can be found in PubChem BioAssay (EPA / NIEHS).

Read-out in experiment [1]: Thrombomodulin, THBD (gene 7056)
The experiment is described as follows: BSK_CASM3C_Thrombomodulin: BioMAP Diversity Plus: CASM3C Assay for Thrombomodulin Biomarker Activity (AID 2283051).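 Also: thrombomodulin protein level measured by ELISA 24 h after dosing.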 The settings on record: primary human coronary artery smooth muscle cells; actives raise or lower the signal.

Read-out in experiment [2]: Tissue Factor, F3 (gene 2152)
As to the kind of experiment: BSK_CASM3C_TissueFactor: BioMAP Diversity Plus: CASM3C Assay for Tissue Factor Biomarker Activity (AID 2283052).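 Also: cell surface tissue factor protein level read by ELISA.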 The note with it: primary human coronary artery smooth muscle cells; actives raise or lower the signal.

Read-out in experiment [3]: Interferon-gamma inducible Protein 10 (IP10), CXCL10 (gene 3627)
The experiment is described as follows: BSK_hDFCGF_IP10: BioMAP Diversity Plus: hDFCGF Assay for Interferon-gamma inducible Protein 10 (IP10) Biomarker Activity (AID 2283053). The settings on record: primary human foreskin fibroblasts; actives raise or lower the signal. In outline:
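Primary foreskin fibroblasts, human; 24 h compound exposure; IP-10 by ELISA; bidirectional fit vs DMSO.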

Read-out in experiment [4]: Urokinase-type plasminogen activator receptor (uPAR), PLAUR (gene 5329)
The experiment is described as follows: BSK_CASM3C_uPAR: BioMAP Diversity Plus: CASM3C Assay for Urokinase-type plasminogen activator receptor (uPAR) Biomarker Activity (AID 2283054).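 Also: cell-surface uPAR protein level quantified by ELISA.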 The note with it: primary human coronary artery smooth muscle cells; actives raise or lower the signal.

Read-out in experiment [5]: Vascular cell adhesion molecule 1 (VCAM1), VCAM1 (gene 7412)
As to the kind of experiment: BSK_CASM3C_VCAM1: BioMAP Diversity Plus: CASM3C Assay for Vascular cell adhesion molecule 1 (VCAM1) Biomarker Activity (AID 2283055).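 Also: VCAM-1 protein level quantified by ELISA on the cells.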 The settings on record: primary human coronary artery smooth muscle cells; actives raise or lower the signal.

Read-out in experiment [6]: Collagen III, COL3A1 (gene 1281)
As to the kind of experiment: BSK_hDFCGF_CollagenIII: BioMAP Diversity Plus: hDFCGF Assay for Collagen III Biomarker Activity (AID 2283056). The note with it: primary human foreskin fibroblasts; actives raise or lower the signal. The gist of the method: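 ELISA read-out of collagen III from human skin fibroblast cultures sampled 24 h post-dosing. Values were derived by bidirectional fitting relative to the DMSO vehicle control.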

Read-out in experiment [7]: Epidermal growth factor receptor (EGFR), EGFR (gene 1956)
The experiment is described as follows: BSK_hDFCGF_EGFR: BioMAP Diversity Plus: hDFCGF Assay for Epidermal growth factor receptor (EGFR) Biomarker Activity (AID 2283057). The note with it: primary human foreskin fibroblasts; actives raise or lower the signal. In outline:
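hDFCGF system, primary human foreskin fibroblasts; compound 24 h; EGFR measured by ELISA; DMSO = negative control/baseline; bidirectional fitting.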

Read-out in experiment [8]: Interleukin-8 (IL8), CXCL8 (gene 3576)
The experiment is described as follows: BSK_hDFCGF_IL8: BioMAP Diversity Plus: hDFCGF Assay for Interleukin-8 (IL8) Biomarker Activity (AID 2283058). The settings on record: primary human foreskin fibroblasts; actives raise or lower the signal. In outline: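 Cells used are human skin primary fibroblasts. Chemical is added, cultures run 24 h, then IL-8 is quantified by ELISA, and gain or loss versus DMSO control is fitted in both directions.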

The nature of experiment [9]: BSK_hDFCGF_Proliferation: Cell Proliferation Assessment in the BioMAP Diversity Plus: hDFCGF Assay (AID 2283059).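 Also: curves fitted for both rise and fall of signal versus DMSO baseline.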 The settings on record: primary human foreskin fibroblasts. The gist of the method:
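Sub-confluent human foreskin fibroblast cultures receive test chemical […]. Relative cell number is quantified by sulforhodamine B staining (0.1%, after 10% TCA fixation) at 560 nm, with bidirectional fitting referenced to DMSO.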

Read-out in experiment [10]: Macrophage colony-stimulating factor (MCSF), CSF1 (gene 1435)
The experiment is described as follows: BSK_hDFCGF_MCSF: BioMAP Diversity Plus: hDFCGF Assay for Macrophage colony-stimulating factor (MCSF) Biomarker Activity (AID 2283060). The note with it: primary human foreskin fibroblasts; actives raise or lower the signal. The gist of the method:
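Primary human foreskin fibroblasts dosed with chemical; 24 h later, M-CSF quantified by ELISA; curves fitted in both directions vs DMSO negative control.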

Experiment [11] in a line: BSK_hDFCGF_SRB: Viability Assessment in the BioMAP Diversity Plus: hDFCGF Assay (AID 2283061).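 Also: cells exposed to compound for 24 h before the read.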 The note with it: primary human foreskin fibroblasts. In outline: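 Readout is SRB absorbance at 560 nm, reflecting total protein in parallel cultures of human foreskin fibroblasts harvested 24 h after chemical dosing. Activity was fitted bidirectionally relative to DMSO.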
Read-out in experiment [12]: TIMP metallopeptidase inhibitor 1 (TIMP1), TIMP1 (gene 7076)
As to the kind of experiment: BSK_hDFCGF_TIMP1: BioMAP Diversity Plus: hDFCGF Assay for TIMP metallopeptidase inhibitor 1 (TIMP1) Biomarker Activity (AID 2283062). The settings on record: primary human foreskin fibroblasts; actives raise or lower the signal. In outline:
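Human skin fibroblasts (primary), hDFCGF system; compound exposure 24 h; TIMP-1 by ELISA; bidirectional fit vs DMSO negative control; overt cytotoxicity by SRB in parallel wells.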

Read-out in experiment [13]: Monokine induced gamma interferon (MIG), CXCL9 (gene 4283)
As to the kind of experiment: BSK_hDFCGF_MIG: BioMAP Diversity Plus: hDFCGF Assay for Monokine induced gamma interferon (MIG) Biomarker Activity (AID 2283063). The note with it: primary human foreskin fibroblasts; actives raise or lower the signal. The gist of the method: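 Chemicals were added to primary human foreskin fibroblast cultures, which were sampled 24 h later. MIG levels were then quantified by ELISA and responses fitted in both directions relative to DMSO.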

Read-out in experiment [14]: Vascular cell adhesion molecule 1 (VCAM1), VCAM1 (gene 7412)
As to the kind of experiment: BSK_hDFCGF_VCAM1: BioMAP Diversity Plus: hDFCGF Assay for Vascular cell adhesion molecule 1 (VCAM1) Biomarker Activity (AID 2283065).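 As to AC50: VCAM-1 protein level quantified by ELISA after 24 h chemical exposure.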 The note with it: primary human foreskin fibroblasts; actives raise or lower the signal. In outline: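 Human foreskin fibroblast primary cells, chemical exposure 24 h; VCAM-1 by ELISA; bidirectional fit, DMSO = negative control/baseline.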

Read-out in experiment [15]: Plasminogen activator inhibitor-1 (PAI1), SERPINE1 (gene 5054)
As to the kind of experiment: BSK_hDFCGF_PAI1: BioMAP Diversity Plus: hDFCGF Assay for Plasminogen activator inhibitor-1 (PAI1) Biomarker Activity (AID 2283066). The note with it: primary human foreskin fibroblasts; actives raise or lower the signal. The gist of the method:
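Primary dermal fibroblasts (human foreskin), hDFCGF system; compound 24 h; PAI-1 by ELISA; bidirectional fit vs DMSO control.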

Read-out in experiment [16]: Intercellular Adhesion Molecule 1 (ICAM1), ICAM1 (gene 3383)
The experiment is described as follows: BSK_KF3CT_ICAM1: BioMAP Diversity Plus: KF3CT Assay for Intercellular Adhesion Molecule 1 (ICAM1) Biomarker Activity (AID 2283067). The note with it: primary human keratinocytes with fibroblasts; actives raise or lower the signal. The gist of the method: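 ICAM-1 levels are measured by ELISA 24 h after dosing a primary human co-culture of keratinocytes and foreskin fibroblasts. Activity in either direction is fitted relative to DMSO vehicle.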

Read-out in experiment [17]: Interferon-gamma inducible Protein 10 (IP10), CXCL10 (gene 3627)
As to the kind of experiment: BSK_KF3CT_IP10: BioMAP Diversity Plus: KF3CT Assay for Interferon-gamma inducible Protein 10 (IP10) Biomarker Activity (AID 2283068). The note with it: primary human keratinocytes with fibroblasts; actives raise or lower the signal. The gist of the method: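 ELISA read-out of IP-10 after 24 h chemical dosing of human skin primary co-culture (keratinocytes, foreskin fibroblasts). Gain or loss of signal relative to DMSO, bidirectional curve fit.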

Read-out in experiment [18]: Interleukin-1 alpha (IL1a), IL1A (gene 3552)
The experiment is described as follows: BSK_KF3CT_IL1a: BioMAP Diversity Plus: KF3CT Assay for Interleukin-1 alpha (IL1a) Biomarker Activity (AID 2283070). The settings on record: primary human keratinocytes with fibroblasts; actives raise or lower the signal. In outline: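 Human keratinocyte plus foreskin fibroblast primary co-culture, sampled 24 h after chemical dosing. IL-1a measured by ELISA; responses fitted bidirectionally against DMSO baseline (negative control), so gain or loss of signal both count.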

Several values for one entry are separate records, joined by “and”; a condition that tells them apart may be missing. Equal values may be shown once. Activity calls are given as the source filed them. The calls were made as follows: active = hit-call score of the fitted dose curve at least 0.9, where 1 is the maximum; inactive = score below 0.9.

On to `Cc1cc(C2(c3cc(C)c(O)cc3C)OS(=O)(=O)c3ccccc32)c(C)cc1O`, for which the outcome in experiment [1], in experiment [2], in experiment [3], in experiment [4], in experiment [5] and in [6] was inactive. Moreover, the outcome in experiment [7], in experiment [8], in experiment [9], in experiment [10], in experiment [11] and in [12] was inactive. The outcome in [13], in experiment [14], in experiment [16], in experiment [17] and in experiment [18] was inactive. Moreover, in experiment [15], the concentration at half-maximal activity (AC50) is 20 µM (active) and 4.95 µM (active).
`N#Cc1ccc(CC(=NNC(=O)Nc2ccc(OC(F)(F)F)cc2)c2cccc(C(F)(F)F)c2)cc1`: the result in experiment [1], in experiment [2], in experiment [3], in experiment [4], in [5] and in [6] was inactive. For the same compound, the outcome in [7], in experiment [8], in experiment [9], in experiment [10], in experiment [11] and in experiment [12] was inactive. The result in [13], in experiment [14], in experiment [15], in experiment [16], in [17] and in experiment [18] was inactive.
As to `COC(=O)c1ccc(C)cc1`, the outcome in experiment [1], in experiment [2], in experiment [3], in experiment [4], in experiment [5] and in experiment [6] was inactive. Moreover, the outcome in experiment [7], in [8], in experiment [9], in experiment [10], in [11] and in [12] was inactive. Further, the outcome in experiment [13], in [14], in [15], in experiment [16], in experiment [17] and in [18] was inactive.
`CCCCCCCCCC=O`: the result in experiment [1], in [2], in experiment [3], in experiment [4], in experiment [5] and in [6] was inactive. In addition, the result in experiment [7], in [8], in [9], in experiment [10], in [11] and in [12] was inactive. Moreover, the result in experiment [13], in experiment [14], in experiment [15], in experiment [16] and in experiment [18] was inactive. In addition, the AC50 in experiment [17] is 11.9 µM (active).
`OC[C@H]1O[C@H](O[C@]2(CCl)O[C@H](CCl)[C@@H](O)[C@@H]2O)[C@H](O)[C@@H](O)[C@H]1Cl`: the outcome in [1], in [2], in experiment [3], in experiment [4], in experiment [5] and in experiment [6] was inactive. For the same compound, the result in experiment [7], in [8], in [9], in experiment [10], in experiment [11] and in experiment [12] was inactive. For the same compound, the outcome in experiment [13], in experiment [14], in experiment [15], in experiment [16], in experiment [17] and in [18] was inactive.
For `BrC1CCC(Br)C(Br)CCC(Br)C(Br)CCC1Br` (stereo not drawn), the outcome in [1], in experiment [2], in experiment [3], in experiment [4], in experiment [5] and in experiment [6] was inactive. The outcome in experiment [7], in experiment [8], in experiment [12], in experiment [13], in experiment [16] and in experiment [18] was inactive. Further, the AC50 is 1.33 µM (active) in experiment [9]; 4.61 µM (active) in experiment [10]; 1.5 µM (active) in [11]; 4.68 µM (active) in experiment [14]; 1.37 µM (active) in [15]; 4.53 µM (active) in experiment [17].

As a reminder, the AC50 is the concentration at which the activity in the assay is half-maximal.
